Source: PubChem BioAssay
Shown are actives, neighbours in structure and some others; about 2.9% of the full set was active somewhere.
PG9 Ab binder: binders of HIV-1 gp120 antibody PG9, primary screen, biochemical, TR-FRET; HIV-1 gp120 / PG9 antibody interaction; TR-FRET gp120-PG9 antibody binding; hit rate 0.43% among 360,000; inhibition, % at 6.7 µM; AID 624416, 2012; in the data active means inhibition above about 8.5%
RAM inhibit: inhibitors of the yeast RAM network, primary screen, dse1pr::URA3 reporter, 5-FOA selection; S. cerevisiae dse1pr::URA3 reporter, 5-FOA growth OD615, 2 d; analog-sensitive cbk1-as2 kinase mutant strain; hit rate 1.8% among 190,000; inhibition, % at 50 µM;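 active means inhibition above a set limit, 3 SD over mean compound inhibition, cut at about 8.4% in these data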;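 further: 0% = DMSO-only wells with no growth and 100% = 10 µM 1-NA-PP1 full growth; inhibition rescues growth on 5-FOA so higher OD means more RAM inhibition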
EP2 antag: human EP2 receptor antagonists, primary screen, TR-FRET cAMP, C6 glioma cells. C6 glioma cells expressing human EP2; cells stimulated with saturating PGE2. AID 1422, 2008. hit rate 0.52% among 260,000. inhibition, % at 25 µM;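 active means percent inhibition above 40 after rounding to a whole number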;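 further: rat C6 glioma host cells with rolipram phosphodiesterase inhibitor present; the protocol text gives 20 µM as final concentration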
Target sequence (P43116 whole entry, looked up): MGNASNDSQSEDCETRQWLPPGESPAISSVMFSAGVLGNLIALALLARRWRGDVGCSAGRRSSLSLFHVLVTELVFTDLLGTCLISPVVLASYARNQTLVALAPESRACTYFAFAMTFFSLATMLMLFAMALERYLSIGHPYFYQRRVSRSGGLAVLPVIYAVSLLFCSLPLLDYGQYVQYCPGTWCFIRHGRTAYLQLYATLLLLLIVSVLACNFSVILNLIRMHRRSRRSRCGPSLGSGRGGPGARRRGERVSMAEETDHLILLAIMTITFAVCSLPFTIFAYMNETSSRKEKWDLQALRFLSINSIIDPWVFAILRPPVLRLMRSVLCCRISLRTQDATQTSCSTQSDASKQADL
EP2 mod: EP2 receptor modulators, cAMP readout, primary screen, cell-based, HTRF cAMP, PGE2 stimulation | EP2-expressing cells, cAMP HTRF FRET, PGE2 co-stimulation | hit rate 0.83% among 260,000 | Prostaglandin E2 receptor EP2 subtype (Homo sapiens), P43116 | induction, % at 25 µM;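 active means compounds whose cAMP rise, as percent of the full-agonist control response, exceeds 60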;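 further: rat C6 glioma line stably carrying human EP2 under a CMV promoter; the protocol text gives 20 µM as final concentration; 100% = response of wells given 1 µM PGE2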
Rev-erbA mod: modulators of Rev-erb alpha DNA binding, primary screen, biochemical, FITC-DNA, fluorescence polarization, uHTS; Nuclear receptor subfamily 1 group D member 1 (Homo sapiens), P20393; AID 1259318, 2017; activity, % at 10 µM; hit rate 0.79% among 370,000; Rev-erbα–FITC-DNA binding, 90 min;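 active means activity above about 14%, limit read from the data; passing the limit was not always enough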;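 further: 0% = DMSO wells with 35 nM protein and 100% = DMSO wells with 750 nM protein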
SKN-1 block: suppressors of acrylamide-induced Pgst-4::GFP reporter in worms, primary screen, SKN-1 inhibitor project, whole organism, uHTS, GFP/RFP fluorescence ratio, strain VP596; C. elegans VP596 Pgst-4::GFP/RFP ratio, 24 h; inhibition, % at 21.8 µM; hit rate 0.49% among 360,000; AID 624304, 2012;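 active means interference check ratio from 0.5 to 1.5 plus GFP to RFP signal ratio inhibition reaching or exceeding a fixed threshold, cut at about 30% in these data, passing the limit was not always enough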
NR1D1 mod conf: modulators of Rev-erb alpha DNA binding, confirmation, biochemical, FITC-DNA, fluorescence polarization, single point. shares compounds with Rev-erbA mod. 90 min. activation, % at 25 µM. hit rate 61% among 3,000;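 active means activation at or above a set limit, or at least 3 SD above the negative control mean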;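 further: 0% = 35 nM protein with DMSO and 100% = 750 nM protein high control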
RORg counter: modulation of RORgamma DNA binding, dose response, counter-screen for Rev-erb alpha modulator project, biochemical, fluorescence polarization, FITC-DNA | hit rate 8% among 910 | AID 1259320, 2017 | purified RORgamma protein-FITC-DNA binding | IC50, µM | shares compounds with Rev-erbA mod;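 active means Compounds whose fitted half-maximal concentration for disrupting protein-DNA binding is below 10 micromolar; the record names Rev-erb in its text, so the target is in doubt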
An asterisk follows results filed as active; i = inactive; . = no result shown.

SMILES	PG9 Ab binder	RAM inhibit	EP2 antag	EP2 mod	Rev-erbA mod	SKN-1 block	NR1D1 mod conf	others
COc1ccc(C2NC(=O)NC(C)=C2C(=O)Nc2ccc(F)cc2)cc1OC (stereo not drawn)	.	.	10.0	2.7	.	.	.
COc1ccc2[nH]c(=O)c(CN(CC3CCCO3)C(=S)NCc3ccco3)cc2c1 (stereo not drawn)	.	.	13.5	-14.9	.	.	.
CN(CCC#N)c1ccc(/C=C(\C#N)c2ccccn2)cc1	-2.1	2.3	8.8	-3.0	71.4*	15.8	74.7*	RORg counter=>40
O=C(Nc1ccon1)c1sc2cc(Cl)ccc2c1Cl	-1.9	.	.	.	24.9*	2.9	14.6
O=C(CSc1nnc2scc(-c3ccccc3)n12)N1CCCCC1	.	.	11.9	4.9	.	.	.
CC(=O)c1cc(C#N)c(NCc2cc(-c3ccccc3)no2)nc1C	-1.2	7.9	7.4	-52.8	26.4*	4.7	18.2*
CCC(C)(C)NC(=O)C(c1ccccc1Cl)N(C(=O)Cn1nnc2ccccc21)C1CC1 (stereo not drawn)	.	.	1.9	23.9	.	.	.
NNC(=O)c1sc2cc(C(F)(F)F)cnc2c1-c1ccccn1	-0.9	0.5	3.4	21.9	-1.5	-2.2	.
Cc1ncccc1C(=O)N[C@H](Cn1nnc2ccccc21)C(C)C	.	.	.	-23.9	.	.	.
O=C(CSc1nc2ccsc2c(=O)n1Cc1ccccc1)NCc1ccco1	15.7*	5.3	10.8	-2.2	17.5*	-1.4	5.2
Cc1ccc(S(=O)(=O)Nc2ccc(N3CCCCC3)cc2)cc1	-0.9	1.5	8.3	-8.7	-2.8	14.3	.
CC(=O)Nc1nc(CC(C)C)cc2c1c(=O)oc1ccccc12	5.8	3.0	14.3	15.2	26.9*	10.1	2.8
O=c1[nH]c(Cc2ccc(F)cc2)nc2scc(-c3ccc(F)cc3)c12	0.0	2.5	8.6	30.6	35.2*	-31.6	35.9*	RORg counter=>40
COc1ccc(S(=O)(=O)N2CCOCC2)cc1NC(=O)c1cccc2c(=O)c(C)c(-c3ccccc3)oc12	1.1	6.1	5.3	4.3	68.9*	11.7	37.1*
c1ccc(CCNc2nc3ccccc3n3nnnc23)cc1	1.7	5.2	.	16.6	49.1*	1.8	30.2*
COc1cccc(NC(=S)N2CCC(NC(=O)NC34CC5CC(CC(C5)C3)C4)CC2)c1	.	.	9.0	-40.8	.	.	.
CCc1ccc(C(=O)/C=C\Nc2ccc3c(c2)OCO3)cc1	.	.	10.1	-28.4	.	.	.
Cc1cc(Br)cn2c(Cc3ccccc3)c(-c3cccc(Cl)c3)nc12	5.3	.	.	.	19.0*	10.5	15.7*
O=S(=O)(Cc1cc(NCc2ccccc2)nc(-c2ccncc2)n1)c1ccccc1	-0.6	2.7	4.9	-13.4	16.8*	4.3	43.8*	RORg counter=>40
Clc1ccc(CSc2nnc(-c3c[nH]c4ccccc34)o2)cc1	1.2	2.7	13.8	-52.3	2.6	16.0	.
O=C(Nc1ccc(Oc2ccccc2)nc1)[C@H]1O[C@@H](n2ccc(=O)[nH]c2=O)[C@H](O)[C@@H]1O	1.1	.	.	.	19.9*	2.4	-0.7
O=C(NCc1ccccn1)c1ccc(Cn2c(=S)[nH]c3ccc(Br)cc3c2=O)cc1	-0.6	4.1	3.1	-27.9	42.5*	-9.9	34.9*	RORg counter=>40
Cn1nc(CC(=O)Nc2ccc3c(c2)CCC3)c2ccccc2c1=O	-1.2	2.0	3.2	-16.5	20.1*	-22.4	17.0*
O=C(COc1ccc(Cl)cc1Cl)Nc1cccc(-c2ccc(N3CCOCC3)nn2)c1	1.8	.	.	.	22.1*	-2.7	14.3*
Cc1ccc2cc(CN(CC3CCCO3)S(=O)(=O)c3cccc(C(F)(F)F)c3)c(=O)[nH]c2c1C (stereo not drawn)	.	.	11.1	18.4	.	.	.
SMILES	PG9 Ab binder	RAM inhibit	EP2 antag	EP2 mod	Rev-erbA mod	SKN-1 block	NR1D1 mod conf	others
CCC(Sc1nnc(-c2ccncc2)n1C)C(=O)Nc1ccc(C(C)=O)cc1 (stereo not drawn)	.	.	6.0	3.7	.	.	.
COc1ccc(C(=O)Nc2nnc(C(C)(C)C)s2)c(OC)c1	.	.	11.2	-13.3	.	.	.
CCc1cc2cc(C)ccc2nc1SCC(=O)NC1CCCC1	0.7	.	.	.	31.6*	-4.3	34.6*	RORg counter=>40
CCc1nc(SCC(=O)Nc2cc(C)ccc2OC)c2c(C)c(C)sc2n1	-0.8	.	.	.	18.0*	-10.1	7.9
Cc1cc(C)c2cc(C#N)c(SCC(=O)Nc3ccc4c(c3)OCO4)nc2c1	4.3	.	14.9	7.7	62.4*	7.5	196.3*	RORg counter=>40
Cc1nc(NC(=O)c2cncc(Br)c2)ccc1Br	-0.1	.	.	.	61.7*	-0.9	54.9*	RORg counter=>40
c1ccc(Nc2nc(-c3ccncc3)nc3ccccc23)cc1	-1.2	0.5	3.3	-5.9	30.1*	20.9	22.8*
Cc1[nH]c2ccccc2c1/C=N/Nc1ccc([N+](=O)[O-])cc1	-1.2	5.4	10.2	-3.7	21.8*	4.7	16.0
Cc1cccc(OCc2nc(C#N)c(N3CCCC3)o2)c1	2.4	.	17.6	1.3	2.6	3.6	.
COc1ccc2[nH]cc(C=O)c2c1	0.5	-0.7	9.5	-8.9	-4.2	7.1	.
C=CCOc1ccc(/C(O)=C2\C(=O)C(=O)N(CCN(C)C)C2c2cccs2)cc1 (stereo not drawn)	-0.8	-1.0	15.3	-5.1	29.4*	-0.7	34.9*	RORg counter=>40
CCc1cc2c(C)ccc(C)c2nc1SCC(=O)Nc1nc(C)cs1	.	.	3.2	42.0	.	.	.
CCOc1ccc(/C(O)=C2/C(=O)C(=O)N(CCOCCO)C2c2ccccc2)cc1 (stereo not drawn)	6.2	4.0	21.0	59.5	6.1	8.3	.
COc1cccc(CNC(=O)COC(=O)c2cc(Br)c(Br)s2)c1	1.1	.	.	.	21.4*	15.5	18.1*
COc1ccc(NC(=O)CSc2nc(-c3ccccc3)cc(C(F)(F)F)n2)cc1OC	.	.	8.9	-92.9	.	.	.
COc1cc2c(cc1NC(=O)CN1CCN(S(=O)(=O)c3ccc(C)cc3)CC1)oc1ccccc12	-0.8	4.7	.	-0.5	26.6*	-10.0	18.6*
COc1cc(OC)cc(C(=O)N(Cc2ccc(Cl)cc2)Cc2cc3cc(C)ccc3[nH]c2=O)c1	.	.	13.7	40.0	.	.	.
